# Measured values taken from PubChem BioAssay (NCATS).
# Unmarked numbers belong to inactive results. Records with an inconclusive call do not appear. The source made the active and inactive calls. Unless noted, the call rests on the fitted dose curve.
# Target: Lysosomal acid glucosylceramidase (Homo sapiens) (UniProt P04062)
# Assay: Glucocerebrosidase-p2 (AID 348; in the data active means potency below about 10 µM; further: potency means the concentration at half of the fitted maximal effect)
# Details: purified GBA, blue fluorogenic substrate, 40 min
# Summary of the method: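 Normal human glucocerebrosidase (0.2 nM) with blue fluorogenic substrate (80 uM final) in citrate/phosphate pH 5.9 with 10mM sodium taurocholate, 0.01% tween-20; 40 min RT, NaOH/glycine stop; fluorescence Ex 365/Em 440; AC50 from a titration from 0.6 nM upwards.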
# Lysosomal acid glucosylceramidase (Homo sapiens), sequence (P04062 whole entry, looked up): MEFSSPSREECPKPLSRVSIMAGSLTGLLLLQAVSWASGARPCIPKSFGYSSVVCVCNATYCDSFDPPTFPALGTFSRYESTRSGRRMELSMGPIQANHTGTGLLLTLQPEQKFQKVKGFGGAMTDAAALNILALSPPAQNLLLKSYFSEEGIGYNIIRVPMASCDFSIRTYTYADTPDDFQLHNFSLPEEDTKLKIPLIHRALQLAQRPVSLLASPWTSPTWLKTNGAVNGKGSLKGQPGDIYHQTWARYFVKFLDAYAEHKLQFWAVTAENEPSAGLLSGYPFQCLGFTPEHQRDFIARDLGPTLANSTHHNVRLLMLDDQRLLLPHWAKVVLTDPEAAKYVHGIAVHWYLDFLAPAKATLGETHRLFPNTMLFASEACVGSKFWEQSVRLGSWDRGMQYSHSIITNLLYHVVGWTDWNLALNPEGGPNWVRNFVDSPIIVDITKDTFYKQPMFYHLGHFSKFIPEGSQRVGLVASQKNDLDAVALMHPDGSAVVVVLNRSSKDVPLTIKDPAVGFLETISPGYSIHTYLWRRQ
row,Compound,Potency
1,Fc1ccc(Nc2nc(-c3ccoc3)nc3ccccc23)cc1,7.43 µM (active)
2,CCNc1ncc2nc(-c3ccc(Cl)cc3)c(=O)n(Cc3cccs3)c2n1,> 11.4 µM
3,CN(C)C(=O)c1ccc(-c2nccc(NCc3cccnc3)n2)cc1,> 11.4 µM
4,c1ccc(CNc2ncncc2-c2ccoc2)cc1,> 11.4 µM
5,COc1ccc2[nH]cc(CCNc3ccnc(-c4ccoc4)n3)c2c1,> 11.4 µM
6,COc1ccc2[nH]cc(CCNc3ncnc4ccc(-c5c(C)noc5C)cc34)c2c1,> 11.4 µM
7,CC(=O)NCCNc1ncnc2ccc(-c3ccc(C(=O)N(C)C)cc3)cc12,> 11.4 µM
8,CCNc1ncc2nc(-c3ccccc3)c(=O)n(Cc3cccc(OC)c3)c2n1,> 11.4 µM
9,COCCNc1ccnc(-c2c(C)noc2C)n1,> 11.4 µM
10,COc1ccc2[nH]cc(CCNc3nc(-c4ccccc4CN(C)C)nc4ccccc34)c2c1,> 11.4 µM
11,CN(C)C(=O)c1ccc(-c2nccc(-n3ccnc3)n2)cc1,> 11.4 µM

# Test system: not listed separately
# Assay: AP1 Signaling Pathway (AID 357; active means well fitted curve in either direction with a large enough effect, not every such curve was filed as active;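 further: ME-180 reporter cells stimulated with EGF at its EC50 level; on the % scale 0 is the no-effect control and ±100 the full control effect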)
# Details: ME-180 (cervical carcinoma) AP-1-bla reporter, EGF-induced, beta-lactamase ratio, 5 h; at 7.69 µM (top of the series) unless noted
# Summary of the method: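 A ratiometric CCF4 readout (405 nm excitation; 460 and 530 nm emission) quantified AP-1-driven beta-lactamase in ME-180 cells after 5 h with compound and EC50 EGF; AC50 values were derived for activators and inhibitors.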
row,Compound,"activity change, negative = inhibition"
1,Cc1ccccc1-c1nccc(-n2ccnc2)n1,5.77%
2,CN(C)Cc1ccccc1-c1nccc(NC2CC2)n1,-4.26%
3,c1ccc2c(NC3CC3)nc(-c3ccoc3)nc2c1,14.4%
4,N#Cc1cccc(-c2cc(-n3ccnc3)ncn2)c1,0.101%
5,COc1cccc(-c2cncnc2NCCc2cnc[nH]2)c1,-20.9%
6,FC(F)(F)c1ccccc1-c1cncnc1NCCc1cnc[nH]1,-1.69%
7,CN(Cc1ccco1)c1ccnc(-c2ccoc2)n1,12%
8,COc1cccc(-c2nc(NCc3cnc(C)cn3)c3ccccc3n2)c1,-17.2%
9,c1cncc(-c2ccc3ncnc(N4CCNCC4)c3c2)c1,8.97%
10,CN(C)C(=O)c1ccc(-c2cncnc2NCCN2CCOCC2)cc1,-0.958%
11,COc1ccc2[nH]cc(CCNc3cc(-c4ccccc4CN(C)C)ncn3)c2c1,14.9%
12,COc1ccc2[nH]cc(CCNc3ccnc(-c4ccccc4C)n3)c2c1,-8.02%
13,CC(=O)NCCNc1nc(-c2ccc3c(c2)OCO3)nc2ccccc12,-7.08%
14,c1csc(CNc2nc(-c3ccc4c(c3)OCO4)nc3ccccc23)c1,0.483%
15,N#Cc1cccc(-c2cc(NCc3cccnc3)ncn2)c1,11.5%
16,c1ccc(Nc2ncncc2-c2ccc3c(c2)OCO3)cc1,-19.3%

row,Compound,"activity change, negative = inhibition"
1,COc1ccc2[nH]cc(CCNc3ncncc3-c3ccc(C(=O)N(C)C)cc3)c2c1,-13.2%
2,c1ncc(-c2ccc3c(c2)OCO3)c(NCCc2cnc[nH]2)n1,-17.2%
3,Fc1ccc(Nc2nc(-c3ccoc3)nc3ccccc23)cc1,11.4%
4,COc1ccc(CNc2ccnc(-c3cccc(NS(C)(=O)=O)c3)n2)c(OC)c1,-18.2%
5,COc1ccc(CNc2ccnc(-c3ccccc3Cl)n2)c(OC)c1,-21.2%
6,CN(C)C(=O)c1ccc(-c2nccc(NCc3cccnc3)n2)cc1,-3.36%
7,c1ccc(CNc2ncncc2-c2ccoc2)cc1,9.24%
8,COc1ccc2[nH]cc(CCNc3ccnc(-c4ccoc4)n3)c2c1,-23%
9,Clc1ccccc1-c1nc(NCCN2CCOCC2)c2ccccc2n1,16%
10,COCCNc1nc(-c2ccccc2C(F)(F)F)nc2ccccc12,-4.03%
11,CN(Cc1ccco1)c1cc(-c2cccnc2)ncn1,11.4%
12,FC(F)(F)c1ccccc1-c1cc(NCc2cccs2)ncn1,-3.47%
13,CC(=O)NCCNc1ncnc2ccc(-c3ccc(C(=O)N(C)C)cc3)cc12,-14.6%
14,COCCNc1ccnc(-c2c(C)noc2C)n1,3.45%
15,COc1ccc2[nH]cc(CCNc3nc(-c4ccccc4CN(C)C)nc4ccccc34)c2c1,-0.774%
16,CN(C)C(=O)c1ccc(-c2nccc(-n3ccnc3)n2)cc1,4.46%

# Target: Cytochrome P450 1A2 (Homo sapiens) (UniProt P05177)
# Sequence (P05177 whole entry, looked up): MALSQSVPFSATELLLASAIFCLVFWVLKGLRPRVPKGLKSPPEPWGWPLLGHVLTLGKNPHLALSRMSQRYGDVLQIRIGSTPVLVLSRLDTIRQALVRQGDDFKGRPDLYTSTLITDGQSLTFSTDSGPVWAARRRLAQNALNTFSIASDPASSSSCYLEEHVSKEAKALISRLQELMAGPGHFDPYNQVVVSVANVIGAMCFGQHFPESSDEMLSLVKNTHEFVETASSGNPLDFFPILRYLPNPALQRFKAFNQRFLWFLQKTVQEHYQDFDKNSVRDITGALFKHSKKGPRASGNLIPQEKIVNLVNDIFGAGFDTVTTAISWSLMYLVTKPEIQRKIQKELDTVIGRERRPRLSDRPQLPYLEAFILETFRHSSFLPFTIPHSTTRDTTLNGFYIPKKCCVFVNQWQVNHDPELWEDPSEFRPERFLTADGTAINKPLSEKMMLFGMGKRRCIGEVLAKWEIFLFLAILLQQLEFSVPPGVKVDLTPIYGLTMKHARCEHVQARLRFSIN
# Assay: p450-cyp1a2 (AID 410); further: potency means the concentration at half of the fitted maximal effect;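 on activity change, negative = inhibition: -100% = full effect of reference inhibitor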
# Details: recombinant CYP1A2, luciferin-ME demethylation, luminescence; series mostly up to 57 µM; activity change, negative = inhibition: at the top concentration
# Summary of the method: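 Read-out is luminescence from luciferin produced by CYP1A2 demethylation of Luciferin-ME (100uM, at Km). Detection reagent stopped the 60 min NADPH-dependent reaction; signals were normalized to 57 uM furafylline.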
Compound,Potency,"activity change, negative = inhibition"
Cc1ccccc1-c1nccc(-n2ccnc2)n1,0.0794 µM (active),–
CN(C)Cc1ccccc1-c1nccc(NC2CC2)n1,1.58 µM (active),–
c1ccc2c(NC3CC3)nc(-c3ccoc3)nc2c1,0.316 µM (active),–
N#Cc1cccc(-c2cc(-n3ccnc3)ncn2)c1,0.126 µM (active),–
CN(C)C(=O)c1ccc(-c2ccc3ncnc(Nc4ccccc4)c3c2)cc1,15.8 µM (active),–
COc1cccc(-c2cncnc2NCCc2cnc[nH]2)c1,0.398 µM (active),–
FC(F)(F)c1ccccc1-c1cncnc1NCCc1cnc[nH]1,6.31 µM (active),–
CN(Cc1ccco1)c1ccnc(-c2ccoc2)n1,12.6 µM (active),–
COc1cccc(-c2nc(NCc3cnc(C)cn3)c3ccccc3n2)c1,0.398 µM (active),–
c1cncc(-c2ccc3ncnc(N4CCNCC4)c3c2)c1,1.26 µM (active),–
CN(C)C(=O)c1ccc(-c2cncnc2NCCN2CCOCC2)cc1,–,-17.9%
COc1ccc2[nH]cc(CCNc3ccnc(-c4ccccc4C)n3)c2c1,0.316 µM (active),–
CC(=O)NCCNc1nc(-c2ccc3c(c2)OCO3)nc2ccccc12,2.51 µM (active),–
c1csc(CNc2nc(-c3ccc4c(c3)OCO4)nc3ccccc23)c1,0.794 µM (active),–
N#Cc1cccc(-c2cc(NCc3cccnc3)ncn2)c1,0.0398 µM (active),–
c1ccc(Nc2ncncc2-c2ccc3c(c2)OCO3)cc1,0.316 µM (active),–
COc1ccc2[nH]cc(CCNc3ncncc3-c3ccc(C(=O)N(C)C)cc3)c2c1,20 µM (active),–

Compound,Potency,"activity change, negative = inhibition"
c1ncc(-c2ccc3c(c2)OCO3)c(NCCc2cnc[nH]2)n1,0.398 µM (active),–
Fc1ccc(Nc2nc(-c3ccoc3)nc3ccccc23)cc1,0.316 µM (active),–
COc1ccc(CNc2ccnc(-c3cccc(NS(C)(=O)=O)c3)n2)c(OC)c1,15.8 µM (active),–
COc1ccc(CNc2ccnc(-c3ccccc3Cl)n2)c(OC)c1,5.01 µM (active),–
CN(C)C(=O)c1ccc(-c2nccc(NCc3cccnc3)n2)cc1,15.8 µM (active),–
c1ccc(CNc2ncncc2-c2ccoc2)cc1,5.01 µM (active),–
COc1ccc2[nH]cc(CCNc3ccnc(-c4ccoc4)n3)c2c1,0.501 µM (active),–
Clc1ccccc1-c1nc(NCCN2CCOCC2)c2ccccc2n1,12.6 µM (active),–
COCCNc1nc(-c2ccccc2C(F)(F)F)nc2ccccc12,1.26 µM (active),–
CN(Cc1ccco1)c1cc(-c2cccnc2)ncn1,0.316 µM (active),–
FC(F)(F)c1ccccc1-c1cc(NCc2cccs2)ncn1,3.98 µM (active),–
COc1ccc2[nH]cc(CCNc3ncnc4ccc(-c5c(C)noc5C)cc34)c2c1,7.94 µM (active),–
CC(=O)NCCNc1ncnc2ccc(-c3ccc(C(=O)N(C)C)cc3)cc12,25.1 µM (active),–
COCCNc1ccnc(-c2c(C)noc2C)n1,2.51 µM (active),–
COc1ccc2[nH]cc(CCNc3nc(-c4ccccc4CN(C)C)nc4ccccc34)c2c1,25.1 µM (active),–
CN(C)C(=O)c1ccc(-c2nccc(-n3ccnc3)n2)cc1,15.8 µM (active),–
